Source: ChEMBL document CHEMBL3433997, “St. Jude Leishmania screening dataset” (2016)

Columns and labels:
Type in all cases: functional
[1] = molecular target: Solute carrier family 2, facilitated glucose transporter member 1 (Homo sapiens) (UniProt P11166); assay: ST_JUDE_LEISH: Cytotoxicity at 2uM final concentration against transgenic Leishmania Mexicana promastigotes LmGLUT1 that are glucose transport deficient and complemented with the human glucose transporter GLUT1. Activity is measured by DNA content using SYBR green in vitro
Chain of Solute carrier family 2, facilitated glucose transporter member 1 (Homo sapiens) (P11166 whole entry): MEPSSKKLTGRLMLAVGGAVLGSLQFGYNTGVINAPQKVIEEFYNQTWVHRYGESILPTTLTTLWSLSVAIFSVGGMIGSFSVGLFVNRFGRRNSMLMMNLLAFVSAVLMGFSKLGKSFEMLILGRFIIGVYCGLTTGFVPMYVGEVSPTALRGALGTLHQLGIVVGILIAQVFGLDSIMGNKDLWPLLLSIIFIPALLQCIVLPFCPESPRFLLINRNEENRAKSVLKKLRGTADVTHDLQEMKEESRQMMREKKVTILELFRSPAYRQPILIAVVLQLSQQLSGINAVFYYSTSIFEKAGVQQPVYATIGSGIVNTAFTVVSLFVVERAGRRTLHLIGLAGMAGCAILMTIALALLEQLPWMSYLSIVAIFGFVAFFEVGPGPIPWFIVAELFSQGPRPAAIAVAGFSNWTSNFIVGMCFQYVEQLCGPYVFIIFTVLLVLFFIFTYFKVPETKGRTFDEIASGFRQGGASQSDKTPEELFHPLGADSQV

[2] = molecular target: Hexose transporter 1 (Plasmodium falciparum) (UniProt O97467); assay: ST_JUDE_LEISH: Cytotoxicity at 2uM final concentration against transgenic Leishmania Mexicana promastigotes LmPfHT that are glucose transport deficient and complemented with the Plasmodium falciparum hexose transporter. Activity is measured by DNA content using SYBR green in vitro
[3] = molecular target: Glucose transporter (Leishmania mexicana) (UniProt O61059); assay: ST_JUDE_LEISH: Cytotoxicity at 2uM final concentration against transgenic Leishmania Mexicana promastigotes LmGT2 that are glucose transport deficient and complemented with the L. Mexicana glucose transporter 2. Activity is measured by DNA content using SYBR green in vitro

O=C(Cn1c(CCc2cccc(F)c2F)nc(=O)c2ccccc21)N(CCN1CCCC1)Cc1ccc(-c2ccc(C(F)(F)F)cc2)cc1
inhibition [1]: 0.45% | inhibition [2]: 0.38% | inhibition [3]: -4.3%

O=C(Nc1ccc(Cl)cc1)N(CC1CC2CCC(C1)N2Cc1ccc(C(F)(F)F)cc1)c1ccc(N2CCOCC2)c(F)c1 (centres undefined)
inhibition [1]: 6.73% | inhibition [2]: 5.58% | inhibition [3]: 8.78%

CC(C)c1sc(-c2ccc(C(C)(C)C)cc2)nc1C(=O)NCCCN1CCCC1=O
inhibition [1]: 1.02% | inhibition [2]: 1.22% | inhibition [3]: 1.9%

O=C(NCCCCN1CCN(c2cccc(Cl)c2Cl)CC1)c1ccc2c(c1)CCN(C1CCC1)CC2
inhibition [1]: 1.09% | inhibition [2]: -1.47% | inhibition [3]: -0.46%

CC(C)c1sc(N2CCN(C)CC2)nc1C(=O)NCCc1ccc(Cl)c(Cl)c1
inhibition [1]: 2.62% | inhibition [2]: 2.93% | inhibition [3]: 2.34%

Cc1ccccc1CNc1ccc2nc(N)nc(N)c2c1
inhibition [1]: 1.01% | inhibition [2]: 2.12% | inhibition [3]: -0.21%

N#Cc1ccccc1N1CCN(C2CCC(NC(=O)c3n[nH]c4cc(C(F)(F)F)ccc34)CC2)CC1 (centres undefined)
inhibition [1]: 2.94% | inhibition [2]: 1.88% | inhibition [3]: 0.43%

CN1CCCN(Cc2ccc(-c3cccc(NC(=O)c4cccc(F)c4)c3)cc2)CC1
inhibition [1]: 12.9% | inhibition [2]: 9.38% | inhibition [3]: 7.57%

CC(Oc1ccc(Cl)cc1)C(=O)NCCC1CCN(CCCCCNC(=O)/C=C/c2ccc(Cl)c(Cl)c2)CC1 (centres undefined)
inhibition [1]: 2.73% | inhibition [2]: 1.37% | inhibition [3]: 0.04%

CC(C)Sc1nc2c(c(=O)n1Cc1ccco1)C1(CCCCC1)Cc1ccccc1-2
inhibition [1]: 2.09% | inhibition [2]: 2.03% | inhibition [3]: 1.54%

CCCC(C)NC(=O)[C@H](Cc1ccccc1)NC(=O)c1ccc(O)c(-c2ccc(OC)cc2)c1 (some centres undefined)
inhibition [1]: 4.38% | inhibition [2]: 3.09% | inhibition [3]: 3.9%

CC(=O)Nc1ccc(C(=O)Nc2cccc(-c3ccc(-c4nc5ccccc5[nH]4)cc3)c2)cn1
inhibition [1]: 4.19% | inhibition [2]: 3.31% | inhibition [3]: 5.92%

CCCCCCNC(=N)c1ccc2[nH]c(-c3ccc(O)cc3)nc2c1
inhibition [1]: 3.58% | inhibition [2]: 4.17% | inhibition [3]: 3.78%

CCN(CC)CCCC(C)N=c1cc(C=Cc2ccc([N+](=O)[O-])cc2)[nH]c2ccc(OC)cc12 (centres undefined)
inhibition [1]: 2.45% | inhibition [2]: 5.16% | inhibition [3]: 2.98%

Cc1ccc(Nc2nccc(NCC(O)c3cccc(F)c3)n2)cc1 (centres undefined)
inhibition [1]: 0.93% | inhibition [2]: 1.15% | inhibition [3]: -0.59%

FC(F)(F)c1ccc(-c2cncc(-c3ccc(C(F)(F)F)cc3)n2)cc1
inhibition [1]: -1.94% | inhibition [2]: -1.14% | inhibition [3]: -1.64%

Cc1cc(F)ccc1-c1nc(N(C)CCN(C)C(=O)N(C)c2ccccc2)nc2c1ccc(=O)n2-c1c(F)cccc1F
inhibition [1]: 2.99% | inhibition [2]: 3.18% | inhibition [3]: 9.88%

c1cc(CN2CCCCC2)cc(-c2ccc(-c3nc4ccccc4[nH]3)cc2)c1
inhibition [1]: -0.4% | inhibition [2]: 2.76% | inhibition [3]: -1.06%

CN(C)CCNCc1nc(-c2ccc3c(Nc4ccc(Cl)cc4F)ccnc3c2)cs1
inhibition [1]: 9.87% | inhibition [2]: 8.58% | inhibition [3]: 10.1%

CN1CCN(CCCN(Cc2cccc(-c3ccc(CNCCc4ccccc4)cc3)c2)C(=O)c2cccs2)CC1
inhibition [1]: 4.14% | inhibition [2]: 4.22% | inhibition [3]: 3.91%

Cc1cc(F)ccc1Nc1nc(N(C)c2ccccc2)c2cccc(O)c2n1
inhibition [1]: 12.3% | inhibition [2]: 9.06% | inhibition [3]: 1.82%

c1ccc2cc3c(Nc4ccc(N5CCCCC5)cc4)ccnc3cc2c1
inhibition [1]: 2.76% | inhibition [2]: 4.37% | inhibition [3]: 2.3%

O=C(NCCCN1CCC(NC(=O)c2ccc(-c3cccnc3)cc2)CC1)c1ccc(Cl)c(Cl)c1
inhibition [1]: 2.51% | inhibition [2]: 1.38% | inhibition [3]: 1.63%

C=CCOc1cccc2c1CCN(CCN1CCC(NC(=O)c3ccc(-c4ccc(Cl)cc4)cc3)CC1)C2
inhibition [1]: 17.2% | inhibition [2]: 11.3% | inhibition [3]: 9.23%

O=C(Nc1cccc(CN2CCN(Cc3ccc(O)cc3)CC2)c1)c1cccc(C(F)(F)F)c1
inhibition [1]: 6.03% | inhibition [2]: 6.51% | inhibition [3]: 4.56%

COc1cccc(-c2ccc3c(-c4cccc(NC(C)=O)c4)cnc(N)c3c2)c1
inhibition [1]: 5.41% | inhibition [2]: 4.32% | inhibition [3]: 3.78%

CC(CN(C)C)C(=O)Nc1ccc(-c2ccc(-c3nc4ccccc4[nH]3)cc2)cc1 (centres undefined)
inhibition [1]: 3.03% | inhibition [2]: 3.01% | inhibition [3]: 5.36%

O=C(NCc1ccc(F)cc1)c1ccc(N2CCN(c3ccncc3)CC2)cn1
inhibition [1]: 2.68% | inhibition [2]: -0.85% | inhibition [3]: 1.79%

COc1cc2c(cc1OC)C(C(=O)c1ccccc1)=NCC2
inhibition [1]: 1.66% | inhibition [2]: 2.92% | inhibition [3]: 2.28%

Cc1cc(=NN=Cc2cccc(F)c2)c2cc(F)ccc2[nH]1
inhibition [1]: 8.18% | inhibition [2]: 9.63% | inhibition [3]: 4.81%

CCCCC(=O)Nc1nonc1-c1ccc(OCC)c(OCC)c1
inhibition [1]: -0.29% | inhibition [2]: -0.24% | inhibition [3]: -4.47%

CC(Oc1ccc(Cl)cc1)C(=O)Nc1cc(C(F)(F)F)ccc1N1CCOCC1 (centres undefined)
inhibition [1]: 8.02% | inhibition [2]: 10.4% | inhibition [3]: 6.86%

O=C(Nc1cccc(-c2cccc(-c3nc4ccccc4[nH]3)c2)c1)c1csnn1
inhibition [1]: 5.15% | inhibition [2]: 5.92% | inhibition [3]: 1.92%
